The source of these data is PubChem BioAssay AID565 (University of Pittsburgh Molecular Library Screening Center, 2006).

Out of some 65,000 compounds screened, about 1,200 (1.8%) were called active. For the sample, actives were picked, then their nearest neighbours and some compounds at random. Values without a mark were called inactive. Cut-off read from the data, not from the text of the source: active = inhibition above about 50%; inactive = the rest.

This assay has as its target Gag-Pol polyprotein (Human immunodeficiency virus type 1 group M subtype B (isolate HXB2)) (UniProt P04585). Briefly: blockers of HIV-1 RNase H RNA/DNA cleavage – biochemical, fluorescence, primary screen (AID 565). The following applies: RT-RNase H RNA/DNA duplex cleavage, at 10 µM, hits give high values.
For orientation: inhibition means the drop in the measured response relative to a control, in per cent. Regarding `O=C1NC(c2ccncc2)Nc2sc3c(c21)CCCC3` (stereo unspecified), the inhibition was 12.9%.
Consider `CCCC(NS(=O)(=O)c1ccc(OC)cc1)C(=O)O` (stereo unspecified), for which the inhibition was -5.87%.
With `CC12CCC(C(=O)N(CCC#N)CCC#N)(CC1=O)C2(C)C` (stereo unspecified), the inhibition is -5.03%.
Take `CCOC(=O)Cn1c(N)c(C(=O)OC)sc1=S`: the inhibition is 56.2% (active).
In the case of `Cc1ccc(-n2nc(-c3ccco3)cc2C(=O)NCc2cccnc2)cc1`, the inhibition is 61.9% (active).
Regarding `CCCCOC(=O)CNc1nnc(SCC(=O)OCC)[nH]c1=O`, the inhibition was 55.9% (active).
Next, `CC(C)(C)NC(=O)C(c1ccco1)N(Cc1ccc2c(c1)OCO2)C(=O)Cn1nnc2ccccc21` (stereo unspecified): 9.38%; `O=C(CCSCCc1ccccn1)Nc1nccs1`: -23.9%.
Regarding `COCC(=O)Nc1nnc(COc2ccccc2)s1`, the inhibition was -3.37%.
Take `NC(=O)CSC1=Nc2ccccc2C2=NC(CCC(=O)NCc3ccc(F)cc3)C(=O)N12` (stereo unspecified): the inhibition is -6.32%.
As for `Cc1csc(NC(=O)CN2CCCCCC2)n1`, the inhibition was 7.02%.
With `COc1ccc(N2CCN(CCNC(=O)c3nnc(Cc4c(F)cccc4Cl)o3)CC2)cc1`, the inhibition is 4.44%.
Regarding `CCOc1ccc2[nH]c(=O)c(CN(CCCO)C(C)=O)cc2c1`, the inhibition was 84.7% (active).
Take `CC(C)(C)c1cc(C(=O)NCc2cccnc2)ccn1`: the inhibition is 3.16%.
In the case of `Cc1cccc(C(=O)Nc2ccc(CC(=O)O)cc2)c1`, the inhibition is -3.58%.
On to `c1ccc(CSc2nnc(-c3ccco3)c(-c3ccco3)n2)cc1`, for which the inhibition was 97% (active).
Next, `CCc1nnc(NC(=O)CSc2nnc(-c3ccncc3)n2Cc2ccccc2)s1`: -7.97%; `OC1CN=C2Sc3ccccc3N2C1` (stereo unspecified): -8.76%.
Next, `COc1ccc(N2CCN(C(=O)CSc3ncnc4c3cnn4-c3ccc(OC)cc3)CC2)cc1`: 54.2% (active); `COc1ccc(NC(=O)c2ccc(OC)cc2)cc1`: 2.87%; `COC(=O)c1ccc(OC(=O)c2nn(C)cc2Cl)c(OC)c1`: -6.66%.
For `CCN(C(=O)CSc1ncn[nH]1)c1cccc2ccccc12`, the inhibition is -10.7%.
For `O=c1c2ccccc2[nH]c(=S)n1CCN1CCC(=C(c2ccc(F)cc2)c2ccc(F)cc2)CC1`, the inhibition is 53.2% (active).
Next, `O=C(Cn1nnc(-c2ccccc2)n1)NCc1ccc2c(c1)OCO2`: -23.7%; `CCCOC(=O)CC1C(=O)NCCN1Cc1ccc(F)cc1` (stereo unspecified): 15.5%.
Next, `COC(=O)c1cc(S(=O)(=O)NC2CCN(Cc3ccccc3)CC2)cn1C`: -1.44%; `COc1ccc(C(=O)Nc2c(N)nc(SCC(=O)N3CCC(C)CC3)[nH]c2=O)cc1OC`: -4.95%.
For the compound `CCCc1nc2ccccc2c(=O)n1NC(=O)c1c(O)c2ccccc2[nH]c1=O`, the inhibition was -19.6%.
Consider `CCN(CC)C(=O)CSc1nnc(-c2cccc(OC)c2)o1`, for which the inhibition is -4.72%.
Take `Fc1ccccc1OCCSc1nc2ccccc2o1`: the inhibition is -31.7%.
On to `COC(=O)C(C)Sc1nc2c(c(=O)n(C)c(=O)n2C)n1Cc1cccc(C)c1` (stereo unspecified), for which the inhibition is 8.94%.
As to `CCn1c(=N)c(C(=O)NCCCOC)cc2c(=O)n3cccc(C)c3nc21`, the inhibition is -13.1%.
Next, `Cc1cccc(-n2c(N)cc(=O)nc2SC(C)C(=O)NC2CCCCC2)c1` (stereo unspecified): -4.66%.
For the compound `COC(=O)C1=C(C)NC2=C(C(=O)c3ccccc32)C1c1ccc(-c2ccc(C(=O)O)cc2)o1` (stereo unspecified), the inhibition was 81.9% (active).
Turning to `COc1ccc(COC(=O)c2n[nH]c3ccccc23)cc1F`, the inhibition is -42.8%.
With `COc1nc(OC)nc(N(C)CCO)n1`, the inhibition was -8.92%.
`CN1CCN(C(=O)C2C3C=CC(C3)C2C(=O)O)CC1` (stereo unspecified): the inhibition was 0.5%.
For `c1ccc(Nc2nc(-c3ccncc3)cs2)nc1`, the inhibition is -13.7%.
With `CC(Sc1nncn1C)C(=O)Nc1ccccc1-c1ccccc1` (stereo unspecified), the inhibition is -1.62%.
In the case of `O=c1c2ccccc2nnn1CSc1nc2sc3c(c2c(=O)n1CC1CCCO1)CCC3` (stereo unspecified), the inhibition is -3.16%.
Next, `COC(=O)C1=C(C)NC(=O)NC1/C=C/c1ccccc1` (stereo unspecified): -63.7%; `Fc1ccc(-c2nnc3sc(-c4ccc5c(c4)OCO5)nn23)cc1`: 66.3% (active); `Cc1nnc2sc(-c3ccco3)nn12`: 4.12%.
Next, `Cc1cccc(NC(=O)COc2ccc(Br)cc2C)n1`: -9.39%; `Cc1ccc(Nc2nc(CSc3nnnn3-c3ccccc3)cc(=O)[nH]2)cc1`: 2.45%.
Take `Cc1nc2ccccc2c(=O)n1CCCn1ccnc1`: the inhibition was -6.99%.
In the case of `CCOC(=O)c1sc(=S)n(-c2cccc(OC)c2)c1N`, the inhibition is 65.1% (active).
Turning to `Cc1cccc(-n2c(C)nc3cc(C(=O)N4CCC5(CC4)OCCO5)ccc32)c1`, the inhibition is 3.01%.
For `CCOC(=O)c1sc(/N=C/Nc2nc(C)c(C(=O)OCC)s2)nc1C`, the inhibition was 66.5% (active).
Consider `O=C(CSC1=Nc2ccccc2C2=NC(c3ccccc3)C(=O)N12)NCC1CCCO1` (stereo unspecified), for which the inhibition was 2.21%.
Next, `COC(=O)c1cccc(NC(=O)CSc2nc(C)cc(=O)[nH]2)c1`: -4.06%.
In the case of `CCC(C)NC(=O)C1CCC(=O)N1Cc1ccc(C)cc1` (stereo unspecified), the inhibition was -9.01%.
With `Cc1nc2nc(COc3ccccc3)[nH]n2c(=O)c1C`, the inhibition is -3.44%.
Turning to `CC(C)CC(=O)N=C1SC2CS(=O)(=O)CC2N1CCc1ccccc1` (stereo unspecified), the inhibition is -0.09%.
With `c1ccc(CCn2nnnc2CN2CCN(C3CCCC3)CC2)cc1`, the inhibition is -0.5%.
Next, `Cc1ccc2c(c1)sc1ncc(NC(=O)c3ccccc3)c(=O)n12`: 68.4% (active).
`COc1cc(-c2nn3c(-c4cccc(C)c4)nnc3s2)cc(OC)c1OC`: the inhibition is -7.33%.
`O=C(Nc1cc(N2CCOCC2)ncn1)NC1(C(F)(F)F)Oc2ccc(Cl)cc2O1` (stereo unspecified): the inhibition is 62.3% (active).
On to `CCCc1nnc(NC(=O)c2cc(OC)cc(OC)c2)s1`, for which the inhibition was 4.61%.
`Nc1cc(=O)nc(SCc2ccccc2)n1Cc1ccco1`: the inhibition is -80.9%.
For `O=C(CSc1nnc(Cn2cnc3ccccc32)o1)c1ccccc1`, the inhibition was -18.7%.
For `CC1=C(C(=O)Nc2ccccc2)C(c2cccs2)C(C#N)=C(SCC#N)N1` (stereo unspecified), the inhibition is 55.5% (active).
In the case of `Cc1ccc(C)n1-c1ccncc1`, the inhibition is -2.45%.
With `CNC(=O)CN1C(=O)c2ccccc2S1(=O)=O`, the inhibition is 4.74%.
As for `CCOC(=O)c1c(NC(=O)c2ccc(Br)o2)sc2c1CCCC2`, the inhibition was -13%.
As for `CCOc1cccc(-c2nnc3sc(COc4ccc(OC)cc4)nn23)c1`, the inhibition is 1.27%.
`CCOC(=O)N1CCN(C(=O)c2cc3c(-c4ccc(Cl)cc4)nn(C)c3s2)CC1`: the inhibition is -13.4%.
For `CCc1ccccc1NC(=O)CSc1nnc([C@@H](NC(=O)OC(C)(C)C)C(C)C)o1`, the inhibition was -2.47%.
Next, `Clc1ccc(C2CC(c3cccs3)n3ncnc3N2)cc1Cl` (stereo unspecified): -4.72%.
Take `Cc1ccc(S(=O)(=O)C2(S(=O)(=O)c3ccc(C)cc3)CCCC2)cc1`: the inhibition is -7.65%.
Next, `Cc1noc(NS(=O)(=O)c2ccc(N3CC(O)=C(c4ccccc4)C3=N)cc2)c1C`: -3.39%; `FC(F)(F)c1nnc2sc(-c3ccco3)nn12`: -2.16%; `CN(C)Cc1c(O)ccc2occ(C(O)c3ccccc3)c12` (stereo unspecified): 2.07%.
Consider `CCOc1cc(NC(=O)c2ccco2)c(OCC)cc1NC(=O)COc1ccccc1`, for which the inhibition was 52.4% (active).
As for `CCC(CC)C(=O)Nc1cc(C(=O)OC)cc(C(=O)OC)c1`, the inhibition was -9.62%.
As for `N#Cc1ccc(OCCN2C(=O)NC3(CCSC3)C2=O)cc1` (stereo unspecified), the inhibition is -7.99%.
Regarding `Cc1cc(Nc2ccccc2)n(C(=O)c2ccc(N)cc2)n1`, the inhibition is -17.6%.
For `CCN(Cc1ccccc1)C(=O)CSc1nc(C)cc2c1C(=O)OC2`, the inhibition was -15.7%.
For `Brc1ccc(Nc2c3c(nc4ncnn24)CCC3)cc1`, the inhibition was -1.42%.
As for `CCOC(=O)CSc1nc2c(sc(=S)n2CCc2ccccc2)c(=O)n1Cc1ccco1`, the inhibition is 60.1% (active).
Next, `O=S(=O)(c1ccc2ccccc2c1)N1CCN(S(=O)(=O)N2CCOCC2)CC1`: -6.43%.
For the compound `CCOc1ccc(NC(=O)N2CCN(CC)CC2)cc1`, the inhibition was -4.55%.
Next, `COc1c(C)cccc1C(=O)Nc1cc(Cl)ccc1N1CCOCC1`: -7.75%.
`O=C(Nc1ccc(-c2nnc(-c3ccccc3)o2)cc1)C1CCCO1` (stereo unspecified): the inhibition was 4.33%.
Regarding `c1ccc(CSc2nnc(-c3ccco3)n2Cc2ccccc2)cc1`, the inhibition was -24.3%.
`Cn1c(=O)[nH]c(=O)c2c1nc(CN(Cc1ccccc1)Cc1ccccc1)n2CCN1CCOCC1`: the inhibition was -6.59%.
`CCOc1cc(-c2noc(CCC(=O)N3CCOCC3)n2)ccc1OC`: the inhibition is -9.69%.
On to `CCOC(=O)CNC(=O)c1nn(-c2cccc(OC)c2)c(=O)c2ccccc12`, for which the inhibition is -9.52%.
In the case of `COc1cc(C(=O)Nc2oc(-c3ccccc3)c(-c3ccccc3)c2C#N)cc(OC)c1OC`, the inhibition is 80% (active).
On to `CCOC(=O)N1CCC(NC(=O)c2cnn3ccccc23)CC1`, for which the inhibition is -4.53%.
Take `Cc1ccc(S(=O)(=O)Cn2nnnc2CN2CCN(Cc3ccc4c(c3)OCO4)CC2)cc1`: the inhibition was 1.61%.
As to `Cc1cc(C)nc(SCc2nnc(SCC(=O)Nc3ncc(C)s3)n2Cc2ccco2)n1`, the inhibition was -40.5%.
Next, `O=C(O)CCC(=O)N(Cc1cccs1)Cc1cccs1`: 4.03%; `COc1cc(C(=O)Nc2nccs2)cc(OC)c1OC`: -12.7%; `Cc1cc(C(F)(F)F)nn1-c1nc(-c2ccco2)cc(C(F)(F)F)n1`: 94.4% (active).
Next, `CC1CCc2c(sc(NC(=O)c3ccc(Cn4cc(Br)cn4)o3)c2C(N)=O)C1` (stereo unspecified): 88.6% (active).
